Source: PubChem
TrxR1 substrate: substrates of rat thioredoxin reductase 1. O89049. purified TrxR1 substrate turnover, NADPH consumption readout. Potency, µM (series often up to 114 µM). actives 0.01% (n = 390,000); note: nearly all actives have a fitted effect of over 50% in size
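Rat TrxR1, dispensed at 90 nM, was prereduced with 400 uM NADPH (final) for 5 min at ~22 deg C, then incubated with compound 15 min before 400 uM selenite. A first-read NADPH fluorescence drop versus no-compound background flagged substrates.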
Sfp PPTase inh: blocks B. subtilis Sfp PPTase activity; Q9F4F7; Biochemical Sfp PPTase activity, qHTS; Potency, µM, most hits filed as inhibitors; actives 3.5% (n = 310,000); AID 1490;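 note: the enzyme is Sfp with the accession as filed and its product quenches rhodamine fluorescence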
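Buffer: 50 mM Hepes-Na pH 7.6, 10 mM MgCl2, 0.01% Nonidet P-40, 0.01% BSA. Enzyme 15 nM, pre-exposed to compound 15 min; substrates then added and fluorescence change tracked over 30 min.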
GLS inh: blocks human kidney-isoform glutaminase activity; actives 0.21% (n = 410,000); O94925; GLS enzymatic activity, qHTS titration; AID 624170; Potency, µM (top dose mostly 45.5 µM), hits mostly inhibitors
Target sequence (O94925 whole entry, looked up, canonical isoform): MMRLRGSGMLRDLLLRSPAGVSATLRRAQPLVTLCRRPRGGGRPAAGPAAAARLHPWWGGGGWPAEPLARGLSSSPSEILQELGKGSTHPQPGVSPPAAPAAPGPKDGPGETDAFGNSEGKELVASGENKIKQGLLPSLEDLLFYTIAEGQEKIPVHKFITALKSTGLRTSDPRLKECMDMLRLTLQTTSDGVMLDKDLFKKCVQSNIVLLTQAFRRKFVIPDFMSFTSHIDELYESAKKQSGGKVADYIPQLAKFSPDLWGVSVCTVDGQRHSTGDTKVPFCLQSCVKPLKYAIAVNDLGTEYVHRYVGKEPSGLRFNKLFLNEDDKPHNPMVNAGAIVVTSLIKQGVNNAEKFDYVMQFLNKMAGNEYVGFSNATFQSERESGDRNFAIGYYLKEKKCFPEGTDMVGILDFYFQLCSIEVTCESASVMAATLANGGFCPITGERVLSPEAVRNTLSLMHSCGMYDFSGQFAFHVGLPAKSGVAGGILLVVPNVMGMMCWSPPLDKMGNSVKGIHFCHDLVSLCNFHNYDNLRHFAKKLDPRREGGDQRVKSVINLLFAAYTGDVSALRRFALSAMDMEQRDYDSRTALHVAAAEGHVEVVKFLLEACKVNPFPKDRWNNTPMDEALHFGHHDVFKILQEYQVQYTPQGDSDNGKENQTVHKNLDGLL
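Enzyme dispensed in phosphate buffer (45 mM, pH 8.2, 0.02% Tween-20), compounds pinned in, then 1 mM L-glutamine solution and the glutamate oxidase–HRP–Amplex Red mix added; fluorescence read immediately and again after 30 min at room temperature.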
TrxR1 inh: rat TrxR1 inhibition. O89049. recombinant rTrxR1, NADPH fluorescence consumption, selenite substrate. Potency, µM (highest dose often 114 µM), most hits filed as inhibitors. actives 1% (n = 390,000). AID 588453; note: nearly all actives have a fitted effect of over 65% in size
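Rat TrxR1 (90 nM in the dispensed reagent) was pre-reduced with 400 uM NADPH for 5 min at room temperature, then incubated with compound for 15 min. After 400 uM selenite was added, NADPH fluorescence (Ex 340/Em 450 nm) was followed for 8 min.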
KAT2A inh: inhibitors of human GCN5L2 histone acetyltransferase. Q92830. GCN5L2 HAT assay, ThioGlo1 CoA-SH fluorescence. Potency, µM (highest dose often 58.9 µM), most hits filed as inhibitors. actives 0.21% (n = 390,000). AID 504327
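Fluorescence readout, Ex340nm/Em540nm: ThioGlo1 (50uM final) reacts with free CoA thiol released as 20nM GCN5L2 acetylates H3(1-25) peptide (75uM) using acetyl-CoA (70uM). Compound and enzyme sat 15 min beforehand; 20 min room-temperature reaction.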
VDR inh: inhibitors of human vitamin D receptor. AID 504847. Potency, µM, usual class: inhibitors. actives 0.93% (n = 400,000). VDR-SRC2-3 peptide fluorescence polarization, 2 h
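The screen uses fluorescence polarization to detect compounds that interfere with recruitment of the SRC2-3 coactivator peptide to VDR; plates are read after 2 h at room temperature.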
Of the large screens only hits and unclear results are named; the others gave an inactive call. Shown are actives, neighbours in structure and some others; about 3.8% of the full set was active somewhere. Calls come from the whole dose curve; as a rule, active = well fitted curve in the direction sought with a large enough effect; inconclusive = small, poorly fitted or top-dose-only effect, or another doubt; inactive = no such curve, though single readings can be large; an effect the other way counts as inactive or inconclusive.

CN(C)/C=N/c1sc2c(c1C#N)CCCC2	Sfp PPTase inh 44.7µM
Cc1cccc(/C=N/n2c(C3CCCCC3)n[nH]c2=S)c1	Sfp PPTase inh 79.4µM, VDR inh inconclusive
O=C(N/N=C/c1ccc(N2CCOCC2)o1)c1cccc([N+](=O)[O-])c1	Sfp PPTase inh 1.12µM, TrxR1 inh 3.16µM, VDR inh inconclusive
CCN(CC)C(=O)c1sc2nc(-c3cccs3)cc(-c3ccc(Cl)cc3)c2c1N	Sfp PPTase inh 79.4µM, KAT2A inh inconclusive, VDR inh inconclusive
CC(C)n1c(SCC(=O)Nc2nc3c(s2)CCCC3)nc2c1c(=O)n(C)c(=O)n2C	none
CCN1C(=O)N/C(=C/c2ccc(C)o2)C1=O	TrxR1 inh inconclusive, VDR inh 89µM
Cc1occc1-c1nnc(SCC(=O)N2CCc3ccccc32)o1	TrxR1 inh inconclusive
CC(=O)c1cccc(OCc2cc(C(=O)N(C)CCC3CCOCC3)no2)c1	TrxR1 inh 8.9µM
Cc1cc(C)c2nc(N3C(=O)C(O)=C(C(=O)c4ccco4)C3c3ccc(O)cc3)sc2c1 (configuration not stated)	KAT2A inh inconclusive, VDR inh 79.4µM (no result: Sfp PPTase inh)
O=[N+]([O-])c1cc(Br)c(O)c(C=Nc2ccc(N3CCOCC3)cc2)c1	VDR inh inconclusive
N#Cc1cccc(-c2cncnc2NCCc2cnc[nH]2)c1	none (no result: TrxR1 substrate, GLS inh, TrxR1 inh)
COc1ccc(C(=O)N/C(=C\c2cc(OC)c(OC)cc2[N+](=O)[O-])C(=O)NCC(=O)O)cc1	none
Cc1ccc(-n2c(=O)c3c(cnn3C)n(Cc3ccccc3F)c2=O)cc1	none (no result: Sfp PPTase inh)
CCCn1nnc(NC(=S)NC(=O)Cc2ccccc2)n1	none
CC(=O)c1ccc(/C=C/c2nc3ccccc3n2C)o1	Sfp PPTase inh 50.1µM, TrxR1 inh inconclusive, KAT2A inh 11.2µM
O=C(O)Cc1sc(NCc2ccco2)nc1-c1ccccc1	Sfp PPTase inh 25µM
O=C(COc1ccc2cc(-c3ccccc3)c(=O)oc2c1)NCC1CCC(C(=O)O)CC1 (configuration not stated)	TrxR1 inh 31.6µM, KAT2A inh inconclusive
CCOc1ccc(NC(=O)Nc2cccs2)cc1	Sfp PPTase inh 56.2µM
O=c1nc(/C=C/c2ccc(O)c(O)c2)oc2ccccc12	GLS inh 5.62µM
COc1ccc(N2CCN(C(=O)c3nc(SC)ncc3Cl)CC2)cc1	none (no result: Sfp PPTase inh)
Cc1ccc(NC(=O)CN2C(=O)N/C(=C/c3cccn3-c3ccc(C(=O)O)cc3)C2=O)cc1	Sfp PPTase inh 50µM, GLS inh 5µM, TrxR1 inh inconclusive, KAT2A inh inconclusive
CCOc1ccc(OCC(=O)c2c(O)c3ccccc3oc2=O)cc1	Sfp PPTase inh 28µM
CCC1(c2ccc(Cl)cc2)NC(=S)N(c2ccc(C)c(C)c2)N1 (configuration not stated)	VDR inh inconclusive
CCN(CC)C(=O)C1CCCN(C/C=C/c2ccccc2)C1 (configuration not stated)	none
CN1C(=O)CC(=O)N(C)c2cc(S(=O)(=O)N(C)Cc3ccccc3)ccc21	Sfp PPTase inh 89.1µM, VDR inh inconclusive
C=C1C(=O)CC2=C1[C@](Cc1ccc(F)cc1)(C(=O)OC)N(C(=O)c1ccccc1)C2	none (no result: TrxR1 substrate, Sfp PPTase inh, TrxR1 inh, KAT2A inh, VDR inh)
CCOc1ccc(-c2cc(N)n(S(=O)(=O)c3ccc(OC)cc3)n2)cc1	none
O=[N+]([O-])c1cc(/C=N\Nc2nc(-c3ccccc3)cs2)ccc1O	Sfp PPTase inh 50µM, KAT2A inh inconclusive
CCOc1cccc(C(=O)NC(=S)Nc2cccc(NC(=O)c3ccccc3Cl)c2)c1	none
O=C(C[C@H]1C[C@H](C(=O)N2CCCCC2)[C@@]2(CCc3ccccc3)c3[nH]c4cc(-c5ccco5)ccc4c3CCN2C1=O)NCc1ccco1	none (no result: Sfp PPTase inh)
O=C(CCN1CCCCC1)c1ccccc1	TrxR1 inh inconclusive
O=C(O)c1cc(-c2ccc(/C=N/NC(=S)Nc3ccccc3)o2)ccc1Cl	Sfp PPTase inh 39.8µM
OCCC1CN(Cc2cccn2-c2nccs2)CCN1Cc1ccccc1 (configuration not stated)	none
Cc1cc(C)c(S(=O)(=O)c2ccccc2C(=O)O)c(C)c1	VDR inh inconclusive
Cc1ccc(CN2C(=O)N/C(=C\c3ccc(N4CCOCC4)cc3)C2=O)cc1	none
CC(=O)Nc1nnc(SCC(=O)c2ccc3c(c2)Cc2ccccc2-3)s1	none
Cc1cccc(C)c1NC(=O)C1c2cccc[n+]2CC(=O)N1Cc1ccc2c(c1)OCO2 (configuration not stated)	none
CNC(=S)N(Cc1ccco1)Cc1cc2cc3c(cc2[nH]c1=O)OCCO3	Sfp PPTase inh 28.2µM, TrxR1 inh inconclusive
COC(=O)[C@@]1(Cc2ccccc2)[C@@H]2[C@@H](CC(=O)[C@H]2CC(=O)C(=O)N(C)C)CN1C(=O)c1ccccc1	none (no result: TrxR1 substrate, GLS inh, TrxR1 inh, KAT2A inh, VDR inh)
CCOC(=O)CSc1nnc(NCC(=O)OC(C)C)c(=O)[nH]1	Sfp PPTase inh inconclusive, TrxR1 inh 1.8µM
CC(C)NC(=O)CSc1nc2[nH]ncc2c(=O)[nH]1	none
O=c1c2ccccc2nc2n1CC/C2=C/N1CCN(c2cccc(C(F)(F)F)c2)CC1	Sfp PPTase inh 31.6µM, TrxR1 inh 14.1µM
CN1CCc2c(sc(/N=C/c3cccs3)c2C(N)=O)C1	GLS inh inconclusive, VDR inh 32µM
N#C/C(=C\c1cccc2ccccc12)c1nn(-c2ccccc2)c(N)c1C#N	none (no result: Sfp PPTase inh, KAT2A inh)
COc1ccc(C(=O)C2CCCN(C(=O)c3c4c(nn3C)CCCC4)C2)cc1F (configuration not stated)	none
CCCNC(=O)c1ccc(Cn2c(=S)[nH]c3c([nH]c4ccc(OC)cc43)c2=O)cc1	none
CCC(=O)Nc1nnc(SCC(=O)c2ccc3c(c2)Cc2ccccc2-3)s1	Sfp PPTase inh 56.2µM
